Some structures have more than one record in an assay (separate samples or runs), and their calls can disagree. Calls of active or inactive are those of the source. The calls were made as follows: active = hit-call score of the fitted dose curve at least 0.9, where 1 is the maximum; inactive = score below 0.9.
How the values were obtained:
Settings in all cases: mRNA level, 48 h; actives raise or lower the signal
[1] = read-out: Insulin Like Growth Factor 1 (IGF1), IGF1 (gene 3479); assay: LTEA_HepaRG_IGF1: Life Technologies and Expression Analysis (LTEA) Assay for Insulin Like Growth Factor 1 (IGF1) using HepaRG (AID 2283506)
Outline: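 qRT-PCR readout of IGF1 mRNA, normalized to three housekeeping genes, after 48 h chemical exposure of HepaRG cells. Concentrations: 8-point half-log series, top 100 uM, 0.5% DMSO vehicle. Gain or loss fitted against DMSO baseline.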

[2] = read-out: Intercellular Adhesion Molecule 1 (ICAM1), ICAM1 (gene 3383); assay: LTEA_HepaRG_ICAM1: Life Technologies and Expression Analysis (LTEA) Assay for Intercellular Adhesion Molecule 1 (ICAM1) using HepaRG (AID 2283507)
Outline: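 Readout is qRT-PCR mRNA level, normalized to three housekeeping genes and fitted bidirectionally against 0.5% DMSO vehicle. Human HepaRG cultures received compound for 48 h, top concentration 100 uM with half-log dilutions.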

[3] = read-out: Insulin-like growth factor-binding protein 1 (IGFBP1), IGFBP1 (gene 3484); assay: LTEA_HepaRG_IGFBP1: Life Technologies and Expression Analysis (LTEA) Assay for Insulin-like growth factor-binding protein 1 (IGFBP1) using HepaRG (AID 2283508)
Outline: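 Thawed HepaRG cells are plated for 48 h, switched to serum-free induction medium, then dosed in duplicate for another 48 h (100 uM top, half-log steps). Lysates in RLT go to qRT-PCR, and gain or loss of signal is fitted relative to vehicle.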

[4] = read-out: Interleukin 6 (IL6), IL6 (gene 3569); assay: LTEA_HepaRG_IL6: Life Technologies and Expression Analysis (LTEA) Assay for Interleukin 6 (IL6) using HepaRG (AID 2283509)
Outline: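 Changes in IL6 mRNA, up or down relative to 0.5% DMSO controls, were derived from concentration-response curves in human HepaRG cells treated for 48 h at up to 100 uM, with ACTB, GAPDH and POLR2A as normalizers.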

[5] = read-out: Interleukin 6 Receptor (IL6R), IL6R (gene 3570); assay: LTEA_HepaRG_IL6R: Life Technologies and Expression Analysis (LTEA) Assay for Interleukin 6 Receptor (IL6R) using HepaRG (AID 2283510);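 as to AC50: TaqMan qRT-PCR signal normalized to ACTB GAPDH and POLR2A housekeeping genes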
Outline: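 HepaRG, 48 h exposure, 8-pt half-log series, top 100 uM, 0.5% DMSO vehicle, duplicates. Read-out: TaqMan qRT-PCR of IL6R transcript, housekeeping-gene normalized. Gain or loss fitted relative to DMSO baseline.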

[6] = read-out: Potassium channel subfamily K member 1 (KCNK1), KCNK1 (gene 3775); assay: LTEA_HepaRG_KCNK1: Life Technologies and Expression Analysis (LTEA) Assay for Potassium channel subfamily K member 1 (KCNK1) using HepaRG (AID 2283511)
Outline: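 Human HepaRG cultures receive test chemicals for 48 h in 0.5% DMSO, top concentration 100 uM with half-log dilutions. Induction or suppression of KCNK1 mRNA relative to DMSO is derived by bidirectional fitting of qRT-PCR data.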

[7] = read-out: Keratin 19 (KRT19), KRT19 (gene 3880); assay: LTEA_HepaRG_KRT19: Life Technologies and Expression Analysis (LTEA) Assay for Keratin 19 (KRT19) using HepaRG (AID 2283512)
Outline: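 KRT19 transcript levels, measured by Fluidigm qRT-PCR against three housekeeping genes, are fitted for gain or loss of signal relative to DMSO. Human HepaRG cells receive test chemicals (top 100 uM, half-log steps, 0.5% DMSO) for 48 hours.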

[8] = read-out: JUN Transcription Factor, JUN (gene 3725); assay: LTEA_HepaRG_JUN: Life Technologies and Expression Analysis (LTEA) Assay for JUN Transcription Factor using HepaRG (AID 2283513)
Outline: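 HepaRG, 48 h exposure, 8-pt half-log series top 100 uM, 0.5% DMSO, duplicate. JUN mRNA by qRT-PCR (Fluidigm), housekeeping-normalized (ACTB/GAPDH/POLR2A); bidirectional curve fit vs DMSO baseline.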

[9] = read-out: Lipoprotein lipase (LPL), LPL (gene 4023); assay: LTEA_HepaRG_LPL: Life Technologies and Expression Analysis (LTEA) Assay for Lipoprotein lipase (LPL) using HepaRG (AID 2283515)
Outline: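 Concentration-response testing used half-log steps from 100 uM in 0.5% DMSO on human HepaRG cells, 48 h, duplicate wells. Phenobarbital 1 mM served as induction control; LPL mRNA was normalized to ACTB, GAPDH, POLR2A.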

[10] = read-out: MicroRNA 122 (MIR122), gene 406906; assay: LTEA_HepaRG_MIR122: Life Technologies and Expression Analysis (LTEA) Assay for MicroRNA 122 (MIR122) using HepaRG (AID 2283516); also: the transcript read is the microRNA miR-122
Outline: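 qRT-PCR read-out (TaqMan, Fluidigm array), normalized to three housekeeping genes; HepaRG cells dosed 48 h at 8 concentrations up to 100 uM in 0.5% DMSO, duplicate; gain or loss fitted against DMSO baseline.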

[11] = read-out: matrix metalloproteinase-10 (MMP10), MMP10 (gene 4319); assay: LTEA_HepaRG_MMP10: Life Technologies and Expression Analysis (LTEA) Assay for matrix metalloproteinase-10 (MMP10) using HepaRG (AID 2283517)
Outline: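 In differentiated HepaRG cultures kept in 0.5% DMSO, test chemicals act for 48 h over an eight-point range with a top dose of 100 uM. Expression is then quantified by TaqMan RT-PCR against ACTB, GAPDH and POLR2A.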

MYC, MYC (gene 4609) = assay: LTEA_HepaRG_MYC: Life Technologies and Expression Analysis (LTEA) Assay for MYC using HepaRG (AID 2283518)
Outline: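 HepaRG, ~100,000 cells/well, collagen I; 48 h plating; serum-free induction medium; 48 h dosing, duplicate, 100 uM top, half-log, 0.5% DMSO; total RNA → qRT-PCR MYC; gain/loss fit vs DMSO.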

[12] = read-out: matrix metalloproteinase-3 (MMP3), MMP3 (gene 4314); assay: LTEA_HepaRG_MMP3: Life Technologies and Expression Analysis (LTEA) Assay for matrix metalloproteinase-3 (MMP3) using HepaRG (AID 2283519)
Outline: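 Human liver HepaRG cultures received chemicals (top concentration 100 uM, 0.5% DMSO) for 48 h in duplicate. MMP3 mRNA induction or loss was then assessed via TaqMan qRT-PCR with housekeeping-gene normalisation.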

[13] = read-out: Paternally Expressed 10 (PEG10), PEG10 (gene 23089); assay: LTEA_HepaRG_PEG10: Life Technologies and Expression Analysis (LTEA) Assay for Paternally Expressed 10 (PEG10) using HepaRG (AID 2283520);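 as to AC50: PEG10 transcript by qRT-PCR normalised to ACTB GAPDH and POLR2A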
Outline: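 qRT-PCR read-out: PEG10 mRNA normalised to three housekeeping genes, fitted bidirectionally against 0.5% DMSO vehicle. HepaRG cells received test chemicals for 48 h in serum-free induction medium, 8 points, top 100 uM, half-log steps.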

[14] = read-out: Protein phosphatase 2A (PPP2R4), PTPA (gene 5524); assay: LTEA_HepaRG_PPP2R4: Life Technologies and Expression Analysis (LTEA) Assay for Protein phosphatase 2A (PPP2R4) using HepaRG (AID 2283522)
Outline: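 HepaRG, 48 h exposure, 8-pt half-log series from 100 uM, 0.5% DMSO vehicle, duplicates. Readout: PPP2R4 mRNA, Fluidigm qRT-PCR, housekeeping-normalized. Bidirectional curve fit vs DMSO baseline.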

[15] = read-out: Phosphatase and tensin (PTEN), PTEN (gene 5728); assay: LTEA_HepaRG_PTEN: Life Technologies and Expression Analysis (LTEA) Assay for Phosphatase and tensin (PTEN) using HepaRG (AID 2283523)
Outline: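 Expression of PTEN is quantified in the human liver line HepaRG following two days of dosing (top concentration 100 uM, half-log dilutions, 0.5% DMSO). Values derive from bidirectional curve fitting relative to DMSO controls.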

[16] = read-out: solute carrier (SLC22A1), SLC22A1 (gene 6580); assay: LTEA_HepaRG_SLC22A1: Life Technologies and Expression Analysis (LTEA) Assay for solute carrier (SLC22A1) using HepaRG (AID 2283524)
Outline: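 Transcript induction or suppression of SLC22A1 in human HepaRG cultures is scored after 48 h chemical treatment, with DMSO (0.5%) as baseline for bidirectional fitting. Concentrations span eight half-log points topping at 100 uM.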

[17] = read-out: Pyruvate Dehydrogenase Kinase 4 (PDK4), PDK4 (gene 5166); assay: LTEA_HepaRG_PDK4: Life Technologies and Expression Analysis (LTEA) Assay for Pyruvate Dehydrogenase Kinase 4 (PDK4) using HepaRG (AID 2283525)
Outline: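 Eight-point, half-log concentration series (max 100 uM, 0.5% DMSO) applied to differentiated HepaRG cells for 48 h in duplicate. Endpoint: PDK4 mRNA induction or repression by qRT-PCR against DMSO baseline.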

[18] = read-out: Nuclear factor NF-kappa-B p105 subunit (Homo sapiens) (UniProt P19838); assay: LTEA_HepaRG_NFKB1: Life Technologies and Expression Analysis (LTEA) Assay for Nuclear Factor Kappa B Subunit 1 (NFKB1) using HepaRG (AID 2283521);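 also: TaqMan qRT-PCR transcript normalised to ACTB GAPDH and POLR2A housekeeping genes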
Outline: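 Differentiated human HepaRG cells in serum-free induction medium with 0.5% DMSO were exposed for 48 h to eight half-log concentrations, top 100 uM, in duplicate. NFKB1 mRNA measured by Fluidigm TaqMan qRT-PCR, normalised to ACTB, GAPDH and POLR2A; bidirectional fit versus DMSO.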

Measured: AC50

Nuclear factor NF-kappa-B p105 subunit (Homo sapiens), sequence (P19838 whole entry, looked up): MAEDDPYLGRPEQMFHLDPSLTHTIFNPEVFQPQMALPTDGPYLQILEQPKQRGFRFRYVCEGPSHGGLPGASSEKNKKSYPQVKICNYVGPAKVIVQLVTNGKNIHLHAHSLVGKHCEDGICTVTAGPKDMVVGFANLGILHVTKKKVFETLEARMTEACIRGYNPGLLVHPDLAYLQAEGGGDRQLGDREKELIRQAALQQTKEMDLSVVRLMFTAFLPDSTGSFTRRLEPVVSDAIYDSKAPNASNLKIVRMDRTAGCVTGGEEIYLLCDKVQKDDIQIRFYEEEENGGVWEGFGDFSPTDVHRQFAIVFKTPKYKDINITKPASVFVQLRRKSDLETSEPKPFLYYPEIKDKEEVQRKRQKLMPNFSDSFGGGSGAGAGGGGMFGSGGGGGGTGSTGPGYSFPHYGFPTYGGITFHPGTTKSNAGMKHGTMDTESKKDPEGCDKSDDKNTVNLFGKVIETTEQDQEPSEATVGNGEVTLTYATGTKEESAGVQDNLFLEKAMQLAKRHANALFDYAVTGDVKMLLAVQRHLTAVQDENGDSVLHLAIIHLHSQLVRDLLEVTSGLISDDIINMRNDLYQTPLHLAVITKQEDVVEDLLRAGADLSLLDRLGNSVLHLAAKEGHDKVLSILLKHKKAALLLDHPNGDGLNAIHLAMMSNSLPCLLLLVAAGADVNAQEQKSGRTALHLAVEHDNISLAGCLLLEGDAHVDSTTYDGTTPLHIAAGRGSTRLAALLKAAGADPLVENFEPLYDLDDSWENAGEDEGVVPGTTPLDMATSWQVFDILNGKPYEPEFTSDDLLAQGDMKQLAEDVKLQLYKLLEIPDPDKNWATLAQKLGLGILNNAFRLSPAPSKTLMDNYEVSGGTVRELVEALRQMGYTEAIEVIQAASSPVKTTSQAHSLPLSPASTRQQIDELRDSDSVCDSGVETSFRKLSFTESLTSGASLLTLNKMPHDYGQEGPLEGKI

O=C(O)c1nc(Cl)ccc1Cl
inactive: [1] | [2] | [3] | [4] | [5] | [6] | [7] | [8] | [9] | [10] | [11] | MYC, MYC (gene 4609) | [12] | [13] | [14] | [15] | [16] | [17]
active: [17] 50 µM

Cc1c(F)c(F)c(COC(=O)C2C(/C=C(\Cl)C(F)(F)F)C2(C)C)c(F)c1F (stereo unspecified)
active: [1] 69.4 µM | [16] 12.3 µM
inactive: all other assays above

Fc1ccc(Oc2ccnc3cc(Cl)cc(Cl)c23)cc1
active: [1] 50 µM | [3] 57.2 µM | [4] 77.4 µM | [7] 50 µM | [13] 33.5 µM | [16] 97.8 µM | [17] 50 µM
not listed: [5] | [18]
inactive: all other assays above

CC1=C(C(=O)Nc2ccccc2)SCCO1
active: [5] 50 µM | [7] 41.7 µM | [9] 36.5 µM | [16] 14.2 µM
not listed: [18]
inactive: all other assays above

CC1COC(Cn2cncn2)(c2ccc(Oc3ccc(Cl)cc3)cc2Cl)O1 (stereo unspecified)
inactive: [5] | [17]
active: [1] 12.1 µM | [2] 26.2 µM | [3] 19 µM | [4] 31.9 µM | [6] 33.1 µM | [7] 12.9 µM | [8] 62.4 µM | [9] 12.4 µM | [10] 12.6 µM | [11] 30.8 µM | MYC, MYC (gene 4609) 23.9 µM | [12] 31.7 µM | [13] 59.1 µM | [14] 80.6 µM | [15] 78.5 µM | [16] 9.15 µM

Source: PubChem BioAssay (EPA / NIEHS)
